# This is part of a sample that, as a whole, favours compounds with a hit. Of some 83,000 tested, about 20% had one in any assay.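 Plates (96-well) were seeded with cells, treated with compound at one concentration, and incubated for 48 hours before percent growth was determined.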 A number with no mark means an inactive call. The source made the active and inactive calls. How the source made its calls: active means growth percent below 10; inactive means the rest.
# System: MDA-MB-468 breast
# Assay: NCI-60 one-dose screen, 48 h (100 = growth as untreated, 0 = no growth, -100 = all killed)
# Details: 10 µM unless noted
row,Structure (SMILES),growth
1,CC1=CC(C)(C)NC(=S)N1c1ccc(S(=O)(=O)O)c2cccc(S(=O)(=O)O)c12,107%
2,CCCCCCCCCCCC[N+](C)(C)Cc1ccccc1,-26.4% (active)
3,COc1ccc(-c2c3c(N)c4c(nc3nc3c2c(C)nn3-c2ccccc2)CCCC4)cc1,70.3%
4,Cc1cc(C)c(-c2c(N)cc(Br)cc2Br)c(N)c1,-17.1% (active)
5,CNC(=O)c1cc(Oc2ccc3nc(NC(=O)Nc4ccc(F)cc4F)sc3c2)ccn1,51.2%
6,CCCC(=O)NC(c1ccc2c(c1)OCO2)c1cc(Cl)c2cccnc2c1O (configuration not stated),7.89% (active)
7,Cc1cc(Nc2ccc3c(c2)OCO3)c2cc3c(cc2n1)OCO3,26.5%
8,C=CCn1c(SCC(=O)Nc2ccc(C(=O)/C=C/c3cc(OC)c(OC)c(OC)c3)cc2)nnc1-c1cc(-c2ccc(S(N)(=O)=O)cc2)nc2ccccc12,89.3%
9,CCCC(O)Cn1ncc(C(=O)OCC)c1NC(=O)NCc1cccc(C(F)(F)F)c1 (configuration not stated),79.3%
10,COc1ccc(-c2ccc3c(c2)sc2nc(-c4ccc(F)cc4)cn23)cc1,66.7%
11,Cc1cc(C)c(NC(=O)c2sc3nc4c(cc3c2N)CCCCCC4)c(C)c1,40.1%
12,C#CCOC(=O)[C@]1(C)CCC[C@]2(C)[C@H]3C[C@H]4C(C(C)C)=C[C@]3(CC[C@H]21)[C@@H]1C(=O)CCC(=O)[C@@H]14,78%
13,Brc1ccccc1Cn1c(-c2cncs2)nc2ccccc21,61.8%
14,O=C(CCCCN1CCOCC1)Nc1ccc(Cn2nnc3c2C(=O)c2nnn(Cc4ccc(NC(=O)CCCCN5CCOCC5)cc4)c2C3=O)cc1,-76.9% (active)
15,O=C(N/N=C/[C@@H](O)[C@H](O)[C@H](O)CO)c1ccc(NC(=O)c2cccnc2)cc1,101%
16,CCOC(=O)c1c(C)oc2ncnc(N3CCN(C(=O)COc4ccc(SC)cc4)CC3)c12,81.9%
17,CCOC(=O)c1c(NCC(=O)Nc2cccc([N+](=O)[O-])c2)sc(C(C)=O)c1C,-22.5% (active)
18,CCN1C(=O)N(CC)C2SC(N/N=C/c3ccccc3F)=NC21 (configuration not stated),40.4%
19,CC(=O)Nc1nc(C)c(C(=O)NNC=O)s1,116%

row,Structure (SMILES),growth
1,Cc1ccc(C2CC(c3ccc(Nc4nc(NCCO)nc(Nc5ccc(Cl)cc5)n4)cc3)=Nc3c(N)nc(N)nc3N2)cc1 (configuration not stated),-80% (active)
2,NC(=O)c1cnc(Nc2cccc(N)c2)nc1NCCCNC(=O)C1CCC1,52.9%
3,COc1cc(Cn2c(-c3ccccc3)cc3c2-c2oncc2CC3)cc(OC)c1OC,-20.5% (active)
4,CCOC(=O)c1cc(C#N)n2ccc3ccccc3c12,98.4%
5,Nc1nc(N)c2c(n1)NC(c1ccccc1)C1CCc3ccccc3C1=N2 (configuration not stated),-12.7% (active)
6,CCOC(=O)C1C(=O)C=C(c2ccc(OC)cc2)CC1c1sc(N(C)Cc2ccccc2)nc1Cl (configuration not stated),58.3%
7,O=C1N[C@@H]2NC(=[N+]3CCOCC3)N[C@@H]2N1,99.6%
8,Cc1ccc2c(n1)C(=O)C(Cl)=C(Nc1cccc(C(F)(F)F)c1)C2=O,-65.2% (active)
9,Cc1cn(-c2cc(NC(=O)c3cncc(C#Cc4cnc5ccc(O[C@@H]6CCOC6)nn45)c3)cc(C(F)(F)F)c2)cn1,-74.8% (active)
10,O=C(O)c1ccc(-n2c(=O)n(-c3cccc(C(F)(F)F)c3)c(=O)c3cc(-c4ccc(F)cc4F)ccc32)cc1,-4.52% (active)
11,Cc1cc2nc3c4cc([N+](=O)[O-])ccc4n(CCN(C)C)c3nc2cc1C,-39.1% (active)
12,CCOCCC(=O)O,99.2%
13,Cc1ccc(N(C(=O)CCc2c[nH]c3ccccc23)[C@H](C(=O)Nc2ccc(Cl)cc2)c2cccc([N+](=O)[O-])c2)cc1,91.3%
14,Nc1nccc2c1ccn2-c1ccc(NC(=O)Nc2cccc(C(F)(F)F)c2)cc1,72.8%
15,COC(=O)c1cc(-c2cc(OC)c(OC)c(OC)c2)[nH]c1N/N=C/c1c(Cl)cccc1Cl,-9.15% (active)
16,CC(=O)O[C@]1(C(C)=O)CCC2C3C[C@H](C)C4=CC(=O)CC[C@]4(C)C3CC[C@@]21C (some centres not stated),86.4%
17,CN(C)c1ccc(/C=N\Nc2cc(=O)[nH]c3ccc(Cl)cc23)cc1,107%
18,CN(C)Cc1ccc(NC(=O)c2cncc(C#Cc3cnc(N)c4ncccc34)c2)cc1F,72.3%

# From PubChem BioAssay (NCI)
